Measured values reported in PubChem BioAssay AID1159580 (chemical genetic matrix, 2015).
Where “and” joins values, the source holds several entries; their conditions need not be identical. Equal entries are not always repeated. The whole screen tested about 5,500 compounds, of which about 2,000 (36%) were called active. Not shown: some 18% with an inconclusive outcome. Rule as the data show it: active = normalized growth mostly below about 0.91 (no sharp cut-off); inconclusive = no clear call, values can overlap the other calls; inactive = mostly above about 0.92. The list shows a part of the results.

Assay: chemical genetic growth profiling, strain panel (AID 1159580);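 also: tested at 20 µM; growth read once vehicle control cultures reached saturation at 30 °C; 1 = growth at the plate median or of vehicle wells; lower values mean less growth of the strain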
Settings: S. cerevisiae deletion strains, growth OD

Measured: normalized growth

Cc1cc(O)c2c(c1)C(=O)c1cccc(O)c1C2=O
active: locus YDR137W, strain rgp1, active compounds read low 0.791 | locus YDR195W, strain ref2 1.18 [resistant] | locus YLR262C, strain YPT6 (second series), active compounds read low 0.857 | locus YOR270C, strain vph1, active compounds read low 0.772 | locus YPL051W, strain arl3, active compounds read low 0.891
inactive: locus YAL013W, strain DEP1, active compounds read low 0.971 | locus YAL021C, strain ccr4, active compounds read low 0.991 | locus YAL026C, strain drs2, active compounds read low 0.974 | locus YAL030W, strain snc1, active compounds read low 1 | locus YBL061C, strain skt5, active compounds read low 0.999 | locus YBR009C, strain hhf1, active compounds read low 0.98 | locus YBR021W, strain FUR4, active compounds read low 1.05 | locus YBR023C, strain chs3, active compounds read low 1.01 | locus YBR171W, strain sec66, active compounds read low 0.996 | locus YBR229C, strain ROT2, active compounds read low 0.996 | locus YBR231C, strain swc5, active compounds read low 0.967 | locus YBR279W, strain paf1, active compounds read low 1 | locus YCL011C, strain gbp2, active compounds read low 1 | locus YCL016C, strain dcc1, active compounds read low 1 | locus YCL029C, strain bik1, active compounds read low 0.992 | locus YCL061C, strain MRC1, active compounds read low 1 | locus YCL069W, strain vba3, active compounds read low 1 | locus YCR088W, strain abp1, active compounds read low 1 | locus YDL005C, strain med2, active compounds read low 1.01 | locus YDL035C, strain GPR1, active compounds read low 0.975 | locus YDL040C, strain nat1, active compounds read low 0.985 | locus YDL074C, strain BRE1, active compounds read low 0.935 | locus YDL101C, strain DUN1, active compounds read low 0.997 | locus YDL185W, strain tfp1, active compounds read low 0.987 | locus YDL192W, strain arf1, active compounds read low 0.967 | locus YDR001C, strain nth1, active compounds read low 0.998 | locus YDR069C, strain doa4, active compounds read low 0.99 | locus YDR101C, strain arx1, active compounds read low 0.975 | locus YDR159W, strain sac3, active compounds read low 1 | locus YDR162C, strain NBP2, active compounds read low 0.969 | locus YDR297W, strain sur2, active compounds read low 0.999 | locus YDR318W, strain mcm21, active compounds read low 0.989 | locus YDR334W, strain swr1, active compounds read low 0.993 | locus YDR335W, strain msn5, active compounds read low 0.989 | locus YDR388W, active compounds read low 0.994 | locus YDR392W, strain spt3, active compounds read low 0.82 | locus YDR502C, strain sam2, active compounds read low 1.01 | locus YEL003W, strain gim4, active compounds read low 0.988 | locus YEL037C, strain rad23, active compounds read low 0.982 | locus YEL061C, strain CIN8 (second series), active compounds read low 0.99 | locus YEL061C, strain CIN8, active compounds read low 0.993 | locus YER015W, strain faa2, active compounds read low 1.01 | locus YER016W, strain bim1, active compounds read low 1 | locus YER110C, active compounds read low 1 | locus YER111C, strain swi4, active compounds read low 1 | locus YER155C, strain BEM2 (second series), active compounds read low 0.985 | locus YER155C, strain BEM2, active compounds read low 1.01 | locus YER167W, strain BCK2, active compounds read low 0.995 | locus YFR010W, strain ubp6, active compounds read low 0.971 | locus YGL078C, strain dbp3, active compounds read low 1.02 | locus YGL086W, strain mad1, active compounds read low 0.965 | locus YGL167C, strain pmr1, active compounds read low 0.987 | locus YGL173C, strain kem1, active compounds read low 1 | locus YGL227W, strain vid30, active compounds read low 1.01 | locus YGL240W, strain doc1, active compounds read low 0.963 | locus YGL248W, strain PDE1, active compounds read low 0.981 | locus YGL253W, strain hxk2, active compounds read low 0.985 | locus YGR078C, strain PAC10, active compounds read low 0.964 | locus YGR135W, strain pre9, active compounds read low 1.01 | locus YGR252W, strain gcn5, active compounds read low 1.03 | locus YHR013C, strain ard1, active compounds read low 1 | locus YHR027C, strain rpn1, active compounds read low 0.998 | locus YHR030C, strain SLT2, active compounds read low 0.981 and 1.02 | locus YHR079C, strain IRE1 (second series), active compounds read low 0.995 | locus YHR079C, strain IRE1, active compounds read low 1.06 | locus YHR094C, strain hxt1, active compounds read low 1.01 | locus YHR129C, strain ARP1, active compounds read low 1 | locus YHR142W, strain chs7, active compounds read low 0.964 | locus YHR200W, strain rpn10, active compounds read low 0.994 | locus YIL066C, strain RNR3, active compounds read low 0.991 | locus YIL073C, strain SPO22, active compounds read low 0.935 | locus YIL125W, strain kgd1, active compounds read low 1 | locus YIR030C, strain dcg1, active compounds read low 1.01 | locus YJL092W, strain hpr5, active compounds read low 1.01 | locus YJL095W, strain BCK1 (second series), active compounds read low 0.999 | locus YJL095W, strain BCK1, active compounds read low 0.914 and 1.05 | locus YJL115W, strain asf1, active compounds read low 0.996 | locus YJL129C, strain trk1, active compounds read low 1.01 | locus YJL134W, strain LCB3, active compounds read low 1 | locus YJL154C, strain vps35, active compounds read low 0.997 | locus YJL164C, strain tpk1, active compounds read low 0.996 | locus YJL166W, strain qcr8, active compounds read low 0.983 | locus YJL168C, strain set2, active compounds read low 1 | locus YJL187C, strain SWE1 (second series), active compounds read low 0.954 | locus YJL187C, strain SWE1, active compounds read low 0.995 | locus YJR043C, strain POL32, active compounds read low 0.977 | locus YJR066W, strain TOR1, active compounds read low 0.979 | locus YKL009W, strain mrt4, active compounds read low 1.02 | locus YKL068W, active compounds read low 1.02 | locus YKL085W, strain MDH1 (second series), active compounds read low 1.01 | locus YKL085W, strain MDH1, active compounds read low 1.01 | locus YKL160W, strain elf1, active compounds read low 0.995 | locus YKL190W, strain CNB1, active compounds read low 0.991 | locus YKR001C, strain vps1, active compounds read low 0.928 | locus YKR026C, strain gcn3, active compounds read low 1.02 | locus YKR091W, strain srl3, active compounds read low 1 | locus YLL001W, strain dnm1, active compounds read low 1.01 | locus YLL026W, active compounds read low 1 | locus YLL041C, strain sdh2, active compounds read low 1.01 | locus YLR027C, strain aat2, active compounds read low 1.01 | locus YLR039C, strain RIC1, active compounds read low 0.818 | locus YLR058C, strain SHM2, active compounds read low 0.972 | locus YLR102C, strain apc9, active compounds read low 1.01 | locus YLR113W, strain HOG1, active compounds read low 1.07 | locus YLR221C, strain rsa3, active compounds read low 1.01 | locus YLR258W, strain gsy2, active compounds read low 0.991 | locus YLR268W, strain sec22, active compounds read low 0.933 | locus YLR320W, strain mms22, active compounds read low 0.949 | locus YLR330W, strain CHS5, active compounds read low 0.986 | locus YLR342W, strain FKS1 (second series), active compounds read low 0.984 | locus YLR342W, strain FKS1, active compounds read low 1.01 | locus YLR357W, strain rsc2, active compounds read low 1.03 | locus YLR370C, strain arc18, active compounds read low 1.02 | locus YLR371W, strain rom2, active compounds read low 0.963 | locus YLR384C, strain iki3, active compounds read low 0.998 | locus YLR418C, strain cdc73, active compounds read low 0.936 | locus YML016C, strain PPZ1, active compounds read low 0.997 | locus YML032C, strain rad52, active compounds read low 0.935 | locus YML120C, strain ndi1, active compounds read low 0.998 | locus YML124C, strain tub3, active compounds read low 1.01 | locus YMR058W, strain fet3, active compounds read low 0.98 | locus YMR078C, strain ctf18, active compounds read low 0.988 | locus YMR125W, strain sto1, active compounds read low 1.05 | locus YMR129W, active compounds read low 0.999 | locus YMR205C, strain PFK2, active compounds read low 1.03 | locus YMR223W, strain ubp8, active compounds read low 0.968 | locus YMR231W, strain pep5, active compounds read low 0.999 | locus YMR263W, strain SAP30, active compounds read low 0.982 | locus YMR307W, strain GAS1, active compounds read low 0.883 | locus YNL067W, strain RPL9B, active compounds read low 0.99 | locus YNL071W, strain lat1, active compounds read low 0.996 | locus YNL183C, strain NPR1, active compounds read low 0.974 | locus YNL209W, strain ssb2, active compounds read low 0.988 | locus YNL233W, strain BNI4, active compounds read low 0.966 | locus YNL248C, strain rpa49, active compounds read low 0.948 | locus YNL250W, strain rad50, active compounds read low 1.04 | locus YNL271C, strain bni1, active compounds read low 1 | locus YNL298W, strain CLA4, active compounds read low 1.02 | locus YNL307C, strain MCK1, active compounds read low 1.01 | locus YNL322C, strain KRE1 (second series), active compounds read low 1.02 | locus YNR049C, strain mso1, active compounds read low 1.01 | locus YNR052C, strain pop2, active compounds read low 0.961 | locus YOL012C, strain htz1 1.1 | locus YOL147C, strain pex11, active compounds read low 0.994 | locus YOR001W, strain rrp6, active compounds read low 0.983 | locus YOR061W, strain CKA2, active compounds read low 1 | locus YOR069W, strain VPS5, active compounds read low 0.999 | locus YOR070C, strain gyp1, active compounds read low 1.02 | locus YOR080W, strain dia2, active compounds read low 0.996 | locus YOR083W, strain WHI5, active compounds read low 0.999 | locus YOR106W, strain vam3, active compounds read low 0.965 | locus YOR136W, strain idh2, active compounds read low 1.01 | locus YOR144C, strain elg1, active compounds read low 0.998 | locus YOR184W, strain ser1, active compounds read low 0.946 | locus YOR231W, strain MKK1, active compounds read low 1.09 | locus YOR265W, strain rbl2, active compounds read low 0.996 | locus YOR290C, strain snf2, active compounds read low 0.967 | locus YOR316C, strain cot1, active compounds read low 1.02 | locus YPL078C, strain atp4, active compounds read low 0.96 | locus YPL106C, strain sse1, active compounds read low 0.974 | locus YPL240C, strain hsp82, active compounds read low 1 | locus YPL256C, strain CLN2, active compounds read low 1.09 | locus YPR119W, strain clb2, active compounds read low 1 | locus YPR141C, strain kar3, active compounds read low 1.03 | locus YPR163C, strain tif3, active compounds read low 1 | locus YPR167C, strain met16, active compounds read low 0.998 | strain wtn01, active compounds read low 0.97
